Rows were chosen to be rich in hits. Some 3.7% of all compounds tested hit in one or more screens of this group.
BoNT A protease: BoNT/A light chain protease inhibitors, primary screen, biochemical, flow cytometry, MLPCN library. Botulinum neurotoxin type A light chain protease (Clostridium botulinum A str. ATCC 3502). multiplex microsphere protease substrate cleavage. inhibition, % at 10 µM. 360,000 tested, 0.17% active
MazF activator: activators of E. coli MazEF toxin-antitoxin RNase, primary screen, biochemical, fluorescence, uHTS; 350,000 tested, 0.32% active; Endoribonuclease toxin MazF (Escherichia coli (strain K12)), P0AE70; activation, % at 20 µM; AID 504720, 2011; FAM/BHQ RNA-DNA oligo cleavage fluorescence, 5 h; in the data active = activation above about 50%
Target sequence (P0AE70 whole entry, looked up): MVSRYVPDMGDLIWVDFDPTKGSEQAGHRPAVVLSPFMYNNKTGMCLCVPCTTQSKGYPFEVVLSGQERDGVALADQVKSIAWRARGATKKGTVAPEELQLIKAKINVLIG
Autofluor counter: compound fluorescence in toxin protease inhibitor counterscreen. compound autofluorescence counterscreen, microsphere flow cytometry; hits give high values. fluorescence intensity (no concentration beside the values). 360,000 tested, 3.1% active. AID 624483; in the data active = fluorescence intensity above about 16000; inconclusive = no clear call, values can overlap the other calls
BoNT-F LC inh: BoNT/F light chain protease inhibitors, primary screen, biochemical, flow cytometry, MLPCN library; Multiplex microsphere protease cleavage assay; inhibition, % at 10 µM; 360,000 tested, 0.22% active; in the data active = inhibition above about 35%, passing the limit was not always enough; inconclusive = no clear call, values can overlap the other calls
Anthrax LF inh2: Bacillus anthracis LF protease inhibitors, primary screen, biochemical, multiplex microsphere, MLPCN library; Lethal factor (Bacillus anthracis), P15917; inhibition, % at 10 µM; 360,000 tested, 0.12% active; multiplex microsphere protease cleavage assay
A number is an active result; - = inactive; ? = inconclusive; . = not tested or not shown. Cut-off read from the data, not from the text of the source, unless noted: active = inhibition above about 30%; inconclusive = no clear call, values can overlap the other calls; inactive = below that.

SMILES	BoNT A protease	MazF activator	Autofluor counter	BoNT-F LC inh	Anthrax LF inh2
CC1CCCC(C)N1C(=O)Cn1nnc(-c2ccccc2)n1 (centres undefined)	-	-	-	-	-
O=C(c1ccc2ccccc2c1)N1CCCC1	-	-	-	-	-
CSc1ccc(S(=O)(=O)NCc2ccc(C)cc2)cc1	-	-	23510	-	-
Cc1cc(NC(=O)CN2C(=O)/C(=C/c3ccc(C(C)C)cc3)SC2=S)no1	-	-	-	-	-
O=C(CCc1nc(-c2ccccc2)no1)NC1CCCCC1	-	-	21669	-	-
O=C(C1CCN(S(=O)(=O)c2ccc(F)cc2)CC1)N1CC=C(c2ccccc2)CC1	-	-	17943	-	-
O=C(NC1CCCCCCC1)c1ccc2c(c1)OCO2	-	-	-	-	-
O=C(O)CCc1ccc(-c2cccs2)n1NC(=O)c1ccccc1Br	-	-	23254	-	-
CN(C)c1ccc(C(=O)Nc2ccc(S(=O)(=O)NC3=NCCCCC3)cc2)cc1	-	-	22816	-	-
CCCCNC(=O)c1cnc(Cc2c[nH]c3ccccc23)c(I)c1	-	.	-	-	-
CCCNC(=O)c1c(N)n(Cc2ccc3c(c2)OCO3)c2nc3ccccc3nc12	-	-	23041	-	-
COc1ccc(NS(=O)(=O)c2cc(-c3nnnn3C)ccc2OC)cc1	-	-	18825	-	-
O=C(O)Cc1ccc(N=Cc2c(O)ccc3ccccc23)cc1	-	-	-	-	-
CC(=O)c1c(C(C)=O)c(C)n(Cc2ccc3c(c2)OCO3)c1C	-	-	22217	-	-
COc1cccc(CNC(=O)c2c[nH]n3c(=O)c(Cl)c(C)nc23)c1	-	-	-	-	-
Cc1cc(NC(=O)c2cc3ccccc3oc2=O)no1	-	-	-	-	-
C(=N\n1cnnc1)/c1cccn1-c1ccccc1	-	-	16775	-	-
CC(=O)Nc1cnn(Cc2ccc(Br)cc2)c1	-	-	24279	-	-
O=C(Cn1cnc2c(nnn2Cc2ccc(Cl)cc2)c1=O)NC1CCCC1	-	-	-	-	-
O=C1COc2ccc(C(=O)COC(=O)CCCOc3ccccc3)cc2N1	-	-	-	-	-
Cc1nc2ccc(C(=O)NCCc3c[nH]c4ccccc34)cn2c1N(C)C(=O)CCc1ccccc1	-	.	-	-	-
CC(C)SCCCCOc1ccc2ccccc2c1	-	-	21736	-	-
Cc1cccc(NC(=O)C2CCN(S(=O)(=O)c3cccs3)CC2)n1	?	-	17032	-	-
CC(C)CC(NC(=O)c1cccs1)c1nnc(SCc2ccc(Cl)c(Cl)c2)n1C (centres undefined)	-	-	-	-	-
C=CCN1C(=O)S/C(=C\c2ccc(N3CCOCC3)cc2C)C1=O	-	103.4	-	-	-
SMILES	BoNT A protease	MazF activator	Autofluor counter	BoNT-F LC inh	Anthrax LF inh2
Cc1cnn(C(=O)Cn2nc(C(F)F)c(Br)c2C)c1	-	-	-	-	-
CCOc1ccc(N(CC(=O)NCc2cccc(OC)c2)S(=O)(=O)c2c(C)noc2C)cc1	-	-	?	?	?
COc1ccc(C2NC(=O)C(C)S2)cc1 (centres undefined)	-	-	24997	-	-
CCOC(=O)CSc1nnnn1-c1cc(OC)ccc1OC	-	-	16299	-	-
CCOC(=O)CSc1nc2ccccc2c(=O)n1Cc1ccco1	-	-	-	-	-
COc1ccc(-c2nnc(SC(C)C(=O)Nc3nccs3)n2Cc2ccccc2)cc1OC (centres undefined)	-	-	20588	-	-
CC1(C(=O)NS(=O)(=O)c2cccc(OC(F)F)c2)CCN1C(=O)CC1CCCC1 (centres undefined)	-	.	-	-	-
O=C1N[C@@H](Cc2ccccc2)C(=O)N1CCN1CCOCC1	?	-	22937	-	-
CC(C(=O)O)n1nc(-c2ccccc2)c2ccccc21 (centres undefined)	-	-	-	-	-
Cc1ccc(SCc2nc3ccccc3n2CC(=O)Nc2c(C)cccc2C)cc1	-	-	22196	-	-
O=C(c1ccc(F)cc1)c1cc2ccccc2o1	-	-	24066	-	-
CCSC1=C(C#N)C2(CCCCC2)C(C#N)=C(N)N1	-	-	-	-	-
COc1ccc2occ(C(=O)c3ccc(N)cc3)c2c1	-	-	-	?	-
CCCCCCC1CC(=CN(C)C)C(=O)O1 (centres undefined)	-	-	-	-	-
CCOCCCNC(=O)CS(=O)(=O)Cc1nc(-c2cccc(OC)c2)oc1C	?	-	21852	-	-
COc1ccc(S(=O)(=O)N(CCc2ccccc2)CC(=O)NC(C)C)cc1	-	-	22967	-	-
COc1ccc(N(CC(O)CN2CCCCC2)S(=O)(=O)c2ccc(C)cc2)cc1 (centres undefined)	?	-	20804	-	-
Cc1n[nH]c(=O)nc1NC(C)c1ccccc1 (centres undefined)	-	-	22579	-	-
COc1ccc(CNC(=O)C2CCCN(Cc3nc(-c4cccc(C)c4)oc3C)C2)cc1 (centres undefined)	-	-	-	-	-
COc1cc(C(=O)N2CCN(C(=O)C(Cc3cc(C)ccc3C)NC(C)=O)CC2)cc(OC)c1OC (centres undefined)	-	-	22028	-	-
CC1CCCCN1S(=O)(=O)c1ccc(NC(=O)CSc2nnnn2C)cc1 (centres undefined)	?	-	21890	-	-
CCN1CC2CCCC3(C1)C(=O)NC1(CCCCC1)N=C23 (centres undefined)	-	-	21486	-	-
CC(Oc1ccccc1Cl)C(=O)Nc1ccc(S(=O)(=O)N2CCN(C)CC2)cc1 (centres undefined)	-	-	-	-	-
Cc1ccccc1NC(=O)c1cccc(N2C(=O)C3C4CCC(C4)C3C2=O)c1 (centres undefined)	?	-	23697	-	-
COc1cccc(NC(=O)CCS(=O)(=O)c2ccc3c(c2)oc(=O)n3C)c1	-	-	-	-	-
SMILES	BoNT A protease	MazF activator	Autofluor counter	BoNT-F LC inh	Anthrax LF inh2
CCCCSc1nc(N)c(C#N)c(-c2cccs2)c1C#N	-	-	19876	-	-
COC(=O)c1ccc(-n2nnnc2SCC(=O)NCc2cccc(C(=O)O)c2)cc1	-	-	-	-	-
O=C(NCc1ccc2c(c1)OCO2)c1cccc(S(=O)(=O)N2CCCCC2)c1	?	-	17025	-	-
Cc1cc(/C=N/NC(=O)c2cccs2)c(C)n1-c1cnccn1	-	-	-	47	-
Cn1c(SCC(=O)N2CCCc3ccccc32)nnc1-c1cccs1	-	-	23321	-	-
CCC(Oc1ccc(C)cc1)C(=O)Nc1ccccc1C(=O)N1CCOCC1 (centres undefined)	-	-	-	-	-
CC(C)c1ccc(CCNC(=O)CCNS(=O)(=O)c2ccc(Br)cc2)cc1	-	-	?	-	-
CCOc1ccc(-c2csc(C3COc4ccccc4O3)n2)cc1 (centres undefined)	-	-	23266	-	-
CCCCn1c(SCC(=O)Nc2cc(C)on2)nc2ccccc2c1=O	-	-	23871	-	-

Screening results from PubChem BioAssay.
